The source made the active and inactive calls. Rule for the calls: active = hit-call score of the fitted dose curve at least 0.9, where 1 is the maximum; inactive = score below 0.9.
Tests used:
Settings in all cases: mRNA level, 48 h; actives raise or lower the signal
[1] = read-out: Alpha-fetoprotein (AFP) gene, AFP (gene 174); assay: LTEA_HepaRG_AFP: Life Technologies and Expression Analysis (LTEA) Assay for Alpha-fetoprotein (AFP) gene using HepaRG (AID 2283472)
Method in brief: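 HepaRG, single lot; 48 h post-plating -> serum-free induction medium; cpd 8-pt, 100 uM top, half-log, 0.5% DMSO, duplicate, 48 h. RNA -> qRT-PCR AFP, norm ACTB/GAPDH/POLR2A. Bidirectional fit vs DMSO.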

[2] = read-out: BCL2L11 (gene 10018); assay: LTEA_HepaRG_BCL2L11: Life Technologies and Expression Analysis (LTEA) Assay for Bcl-2 (BCL2L11) gene using HepaRG (AID 2283473)
Method in brief: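 HepaRG, 48 h exposure, 8-pt half-log series from 100 uM in 0.5% DMSO, duplicates; qRT-PCR (Fluidigm TaqMan) for BCL2L11, housekeeping-normalized; bidirectional curve fit relative to DMSO baseline.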

[3] = read-out: Apolipoprotein A-V (APOA5) gene, APOA5 (gene 116519); assay: LTEA_HepaRG_APOA5: Life Technologies and Expression Analysis (LTEA) Assay for Apolipoprotein A-V (APOA5) gene using HepaRG (AID 2283474)
Method in brief: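 HepaRG, 48 h chemical exposure in serum-free induction medium, 8-pt half-log series (top 100 uM), 0.5% DMSO vehicle, duplicates. Readout: APOA5 mRNA by qRT-PCR, housekeeping-normalized; bidirectional fit vs DMSO baseline.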

[4] = read-out: Apoptosis regulator Bcl-2 (Homo sapiens) (UniProt P10415); assay: LTEA_HepaRG_BCL2: Life Technologies and Expression Analysis (LTEA) Assay for Bcl-2 gene using HepaRG (AID 2283475)
Method in brief: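 HepaRG, plated 48 h then switched to serum-free induction medium; dosed 48 h, 8 conc. (max 100 uM, half-log steps), duplicate, 0.5% DMSO. Lysis in RLT, RNA isolated, TaqMan qRT-PCR for BCL2; ACTB/GAPDH/POLR2A normalisation; bidirectional fit vs DMSO.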

[5] = read-out: Bcl-2 (BID) gene, BID (gene 637); assay: LTEA_HepaRG_BID: Life Technologies and Expression Analysis (LTEA) Assay for Bcl-2 (BID) gene using HepaRG (AID 2283476)
Method in brief: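 Transcript levels of BID, measured by qRT-PCR and normalized to three housekeeping genes, were fitted bidirectionally against DMSO controls. Cells were HepaRG, dosed 48 h at up to 100 uM.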

[6] = read-out: Caspase-3 (Homo sapiens) (UniProt P42574); assay: LTEA_HepaRG_CASP3: Life Technologies and Expression Analysis (LTEA) Assay for cysteine-aspartic acid protease (CASP3) using HepaRG (AID 2283477)
Method in brief: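 HepaRG, 48 h exposure, 8 conc. (top 100 uM, half-log steps, duplicate), 0.5% DMSO vehicle; qRT-PCR of CASP3 transcript, housekeeping-normalised (ACTB/GAPDH/POLR2A); bidirectional curve fit vs DMSO baseline.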

[7] = read-out: Cytochrome P450 (CYP24A1), CYP24A1 (gene 1591); assay: LTEA_HepaRG_CYP24A1: Life Technologies and Expression Analysis (LTEA) Assay for Cytochrome P450 (CYP24A1) using HepaRG (AID 2283478)
Method in brief: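 qRT-PCR read-out: CYP24A1 transcript levels normalized to three housekeeping genes, bidirectional curve fits against 0.5% DMSO baseline. Human HepaRG cells treated 48 h with chemicals at eight concentrations from 100 uM in half-log steps.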

[8] = read-out: Cytochrome P450 (CYP1A2), CYP1A2 (gene 1544); assay: LTEA_HepaRG_CYP1A2: Life Technologies and Expression Analysis (LTEA) Assay for Cytochrome P450 (CYP1A2) using HepaRG (AID 2283479)
Method in brief: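 HepaRG, 48 h exposure, top 100 uM, half-log 8-pt, 0.5% DMSO vehicle, duplicates. Readout: TaqMan qRT-PCR of CYP1A2 mRNA, housekeeping-normalized (ACTB/GAPDH/POLR2A). Gain/loss fit relative to DMSO baseline.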

[9] = read-out: cysteine-aspartic acid protease (CASP8), CASP8 (gene 841); assay: LTEA_HepaRG_CASP8: Life Technologies and Expression Analysis (LTEA) Assay for cysteine-aspartic acid protease (CASP8) using HepaRG (AID 2283480)
Method in brief: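 HepaRG, 48 h exposure, duplicate wells; 8 conc, half-log from 100 uM, 0.5% DMSO. Serum-free induction medium. CASP8 mRNA by TaqMan qRT-PCR, norm. ACTB/GAPDH/POLR2A; gain/loss fitted vs DMSO.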

[10] = read-out: Cytochrome P450 (CYP2B6), CYP2B6 (gene 1555); assay: LTEA_HepaRG_CYP2B6: Life Technologies and Expression Analysis (LTEA) Assay for Cytochrome P450 (CYP2B6) using HepaRG (AID 2283481)
Method in brief: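 Read-out is CYP2B6 mRNA by TaqMan qRT-PCR, normalized to three housekeeping genes and fitted bidirectionally against 0.5% DMSO baseline. Human HepaRG cells received test chemicals for 48 h, top concentration 100 uM, half-log dilutions.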

[11] = read-out: Cytochrome P450 2C19 (Homo sapiens) (UniProt P33261); assay: LTEA_HepaRG_CYP2C19: Life Technologies and Expression Analysis (LTEA) Assay for CYP2C19 using HepaRG (AID 2283482)
Method in brief: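 HepaRG, 48 h chemical exposure, 8-pt half-log series from 100 uM in 0.5% DMSO, duplicates. Readout: CYP2C19 mRNA by TaqMan qRT-PCR, housekeeping-normalized. Bidirectional fit vs DMSO baseline; phenobarbital 1mM as induction control.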

[12] = read-out: CYP2C8 (gene 1558); assay: LTEA_HepaRG_CYP2C8: Life Technologies and Expression Analysis (LTEA) Assay for CYP2C8 using HepaRG (AID 2283483)
Method in brief: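 CYP2C8 mRNA induction or loss, by qRT-PCR normalized to ACTB/GAPDH/POLR2A, is read in HepaRG cells after 48 h treatment. Concentrations run from 100 uM down in half-log dilutions, with 0.5% DMSO as vehicle and baseline.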

[13] = read-out: CYP2C9 (gene 1559); assay: LTEA_HepaRG_CYP2C9: Life Technologies and Expression Analysis (LTEA) Assay for CYP2C9 using HepaRG (AID 2283484)
Method in brief: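 Cells plated 48 h, switched to serum-free induction medium, then treated in duplicate for 48 h at eight concentrations (max 100 uM, 0.5% DMSO). RNA then analysed by qRT-PCR for CYP2C9; curves fitted in both directions relative to DMSO.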

[14] = read-out: CYP2E1 (gene 1571); assay: LTEA_HepaRG_CYP2E1: Life Technologies and Expression Analysis (LTEA) Assay for CYP2E1 using HepaRG (AID 2283485)
Method in brief: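 Human liver line HepaRG, plated 48 h, then serum-free induction medium + chemical x 48 h; 8-pt CRC from 100 uM, half-log, 0.5% DMSO, n=2. Readout: CYP2E1 mRNA qRT-PCR vs ACTB/GAPDH/POLR2A; bidirectional fit vs DMSO.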

[15] = read-out: CYP4A11 (gene 1579); assay: LTEA_HepaRG_CYP4A11: Life Technologies and Expression Analysis (LTEA) Assay for CYP4A11 using HepaRG (AID 2283486)
Method in brief: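 CYP4A11 transcript levels were quantified by TaqMan qRT-PCR after HepaRG human liver cells were treated for 48 hours with test chemicals (top 100 uM, half-log dilutions, 0.5% DMSO). Gain or loss of signal was fitted relative to DMSO.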

[16] = read-out: DNA damage-inducible transcript 3 (DDIT3), DDIT3 (gene 1649); assay: LTEA_HepaRG_DDIT3: Life Technologies and Expression Analysis (LTEA) Assay for DNA damage-inducible transcript 3 (DDIT3) using HepaRG (AID 2283488)
Method in brief: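 HepaRG plated 48 h, switched to serum-free induction medium, dosed 48 h (100 uM top, half-log, 8 pts, 0.5% DMSO, n=2); RNA isolated; DDIT3 by qRT-PCR; bidirectional curve fit vs DMSO.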

[17] = read-out: Early growth response protein 1 (EGR1) transcription factor, EGR1 (gene 1958); assay: LTEA_HepaRG_EGR1: Life Technologies and Expression Analysis (LTEA) Assay for Early growth response protein 1 (EGR1) transcription factor using HepaRG (AID 2283490)
Method in brief: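 Read-out is EGR1 mRNA level by qRT-PCR, normalized to three housekeeping genes and analysed for gain or loss of signal against 0.5% DMSO. Source cells: human HepaRG, treated 48 h at up to 100 uM in half-log dilutions.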

[18] = read-out: Ezrin (EZR), EZR (gene 7430); assay: LTEA_HepaRG_EZR: Life Technologies and Expression Analysis (LTEA) Assay for Ezrin (EZR) using HepaRG (AID 2283491)
Method in brief: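 Differentiated human HepaRG cells, 48 h after plating, were exposed in serum-free induction medium for 48 hours to eight half-log concentrations up to 100 uM in 0.5% DMSO. EZR mRNA was measured by TaqMan qRT-PCR, normalized to ACTB, GAPDH and POLR2A, and fitted bidirectionally against DMSO.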

[19] = read-out: Pro-epidermal growth factor (Homo sapiens) (UniProt P01133); assay: LTEA_HepaRG_EGF: Life Technologies and Expression Analysis (LTEA) Assay for Epidermal growth factor (EGF) using HepaRG (AID 2283489)
Method in brief: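 qRT-PCR readout of EGF transcript after 48 h chemical exposure of HepaRG cells; eight concentrations from 100 uM down in half-log steps, duplicate wells, 0.5% DMSO vehicle. Bidirectional curve fitting against DMSO baseline.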

Measured: AC50

Chain of Caspase-3 (Homo sapiens) (P42574 whole entry, looked up): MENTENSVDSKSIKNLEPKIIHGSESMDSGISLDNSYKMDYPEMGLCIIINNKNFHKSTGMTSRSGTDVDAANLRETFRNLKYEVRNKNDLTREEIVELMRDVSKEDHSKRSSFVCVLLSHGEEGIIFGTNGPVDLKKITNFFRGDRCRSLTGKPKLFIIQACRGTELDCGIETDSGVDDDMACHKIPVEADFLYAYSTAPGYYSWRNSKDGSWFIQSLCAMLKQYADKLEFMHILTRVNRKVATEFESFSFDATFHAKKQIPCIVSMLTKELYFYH
Chain of Cytochrome P450 2C19 (Homo sapiens) (P33261 whole entry, looked up): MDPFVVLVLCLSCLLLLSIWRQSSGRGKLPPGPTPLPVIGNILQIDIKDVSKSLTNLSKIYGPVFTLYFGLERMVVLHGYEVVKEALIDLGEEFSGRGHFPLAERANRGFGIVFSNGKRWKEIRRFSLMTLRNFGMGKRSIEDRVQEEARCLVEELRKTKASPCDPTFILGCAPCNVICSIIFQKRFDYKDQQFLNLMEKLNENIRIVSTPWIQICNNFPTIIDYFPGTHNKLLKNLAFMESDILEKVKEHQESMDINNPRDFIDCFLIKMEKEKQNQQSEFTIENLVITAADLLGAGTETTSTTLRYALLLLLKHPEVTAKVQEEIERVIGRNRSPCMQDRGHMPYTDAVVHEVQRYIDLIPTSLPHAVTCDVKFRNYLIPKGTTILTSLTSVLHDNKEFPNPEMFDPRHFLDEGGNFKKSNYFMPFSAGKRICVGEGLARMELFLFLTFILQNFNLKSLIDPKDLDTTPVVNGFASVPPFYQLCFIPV
Chain of Apoptosis regulator Bcl-2 (Homo sapiens) (P10415 whole entry, looked up): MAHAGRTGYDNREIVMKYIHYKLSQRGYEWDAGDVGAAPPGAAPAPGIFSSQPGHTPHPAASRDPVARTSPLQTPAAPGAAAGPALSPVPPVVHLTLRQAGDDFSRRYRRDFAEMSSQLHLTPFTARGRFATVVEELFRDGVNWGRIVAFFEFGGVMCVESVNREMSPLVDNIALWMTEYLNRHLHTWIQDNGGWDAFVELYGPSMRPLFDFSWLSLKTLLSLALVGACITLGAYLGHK

O=c1c(-c2ccc(O)cc2)coc2cc(O)cc(O)c12
not listed: [18] | [19]
inactive: all other assays above

CC[C@H](NC(=O)c1cc(F)ccc1NS(=O)(=O)c1cccc2cccnc12)c1ccccc1
active: [1] 32.1 µM | [3] 60.5 µM | [8] 76 µM | [10] 88.2 µM | [11] 0.972 µM | [13] 78.5 µM | [15] 22.4 µM | [16] 47.8 µM
not listed: [14] | [19]
inactive: all other assays above

CC1=CC(=O)/C(=C(/C)O)C(=O)O1
not listed: [14]
inactive: all other assays above

Cc1cc2c(cc1C(F)(F)F)N(C(=O)Nc1ccc(Oc3cccnc3C)nc1)CC2
inactive: [4] | [6] | [7] | [11] | [12] | [16] | [17] | [18]
active: [1] 19.9 µM | [2] 81.3 µM | [3] 78 µM | [5] 75 µM | [8] 2.31 µM | [9] 73.6 µM | [10] 12.2 µM | [13] 46 µM | [15] 52.6 µM

c1ccc2ccccc2c1
active: [10] 12.1 µM
not listed: [14] | [19]
inactive: all other assays above

O=C1c2ccccc2C(=O)N1CCc1noc(-c2ccc(CN3CCCCCC3)s2)n1
active: [8] 6.97 µM | [10] 27.9 µM
not listed: [14] | [18] | [19]
inactive: all other assays above

O=C(O)c1ccccc1C(=O)OCc1ccccc1
active: [15] 26.2 µM
not listed: [14] | [18]
inactive: all other assays above

C[C@]12CC[C@@H]3c4ccc(O)cc4CC[C@H]3[C@@H]1CC[C@H]2O
active: [1] 75.7 µM | [3] 50 µM | [10] 1.19 µM | [11] 3.77 µM | [12] 1.46 µM | [15] 78.2 µM
not listed: [14] | [18] | [19]
inactive: all other assays above

CN1C(=O)N(c2ccccc2Br)Cc2cnc(Nc3ccc4c(c3)OCC(CO)O4)nc21 (configuration not stated)
inactive: [2] | [12] | [19] | [18]
active: [1] 23.1 µM | [3] 90.3 µM | [4] 89.1 µM | [5] 70.7 µM | [6] 66.4 µM | [8] 90.9 µM | [9] 85.8 µM | [10] 74.3 µM | [11] 35.4 µM | [13] 32.7 µM | [14] 35 µM | [15] 50 µM | [16] 40.5 µM | [17] 24 µM

C[C@]12CC[C@@H]3c4ccc(O)cc4CC[C@H]3[C@@H]1CCC2=O
inactive: [2] | [3] | [4] | [5] | [6] | [9]
active: [1] 26.6 µM | [16] 64.5 µM

O=C=NCCCCCCN=C=O
not listed: [14]
inactive: all other assays above

CCCCOC(=O)c1ccc(O)cc1
not listed: [14] | [17]
inactive: all other assays above

Cc1ccc2oc(CN(Cc3ccccc3)C(=O)Nc3c(F)cc(F)cc3F)c(-c3ccc(Cl)cc3)c2c1
active: [1] 32 µM | [3] 44.2 µM | [4] 44.2 µM | [10] 77 µM | [13] 12.4 µM | [15] 34.8 µM | [16] 64.3 µM
not listed: [8] | [14] | [19]
inactive: all other assays above

Cc1oc2c(NC(=O)c3c(Cl)cccc3Cl)cccc2c1C(C)(C)O
active: [1] 15.8 µM | [3] 50.7 µM | [4] 55.3 µM | [8] 12.7 µM | [10] 32.8 µM | [11] 33.5 µM | [12] 35.8 µM | [13] 33.8 µM | [15] 24.6 µM | [16] 33.2 µM
inactive: [2] | [5] | [6] | [7] | [9]

From PubChem BioAssay (EPA / NIEHS)
